In all, about 150,000 compounds went through this assay and about 6,500 (4.3%) were called active. Not shown: some 12% with an inconclusive outcome. The full list was thinned out, with actives kept by preference. Values without a mark were called inactive. Calls follow the shape of the dose curve; as a rule, active = well fitted inhibition curve with a large enough effect (not every such curve was filed as active); inconclusive = small, poorly fitted or top-dose-only effect, or another doubt; inactive = no such curve, though single readings can be large or run the other way.
Each compound was assayed against 15-hydroxyprostaglandin dehydrogenase [NAD(+)] (Homo sapiens) (UniProt P15428) (assay: qHTS Assay for Inhibitors of HPGD (15-Hydroxyprostaglandin Dehydrogenase)). Conditions: purified HPGD, NADH fluorescence kinetic, PGE2 substrate; activity change, negative = inhibition: hits give low values.
In short: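 NADH formation kinetics: reaction with 30 uM PGE2 and 1 mM NAD+ (final), 20 nM enzyme, Tris-HCl pH 8 with Tween 20, after 15 min compound preincubation at room temperature. Fluorescence change, last versus first of five reads.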
% is scaled to controls: 0 for no effect and ±100 for the full control effect; potency is read from the fitted curve at half-maximal effect.

Chain of 15-hydroxyprostaglandin dehydrogenase [NAD(+)] (Homo sapiens) (P15428 whole entry, looked up): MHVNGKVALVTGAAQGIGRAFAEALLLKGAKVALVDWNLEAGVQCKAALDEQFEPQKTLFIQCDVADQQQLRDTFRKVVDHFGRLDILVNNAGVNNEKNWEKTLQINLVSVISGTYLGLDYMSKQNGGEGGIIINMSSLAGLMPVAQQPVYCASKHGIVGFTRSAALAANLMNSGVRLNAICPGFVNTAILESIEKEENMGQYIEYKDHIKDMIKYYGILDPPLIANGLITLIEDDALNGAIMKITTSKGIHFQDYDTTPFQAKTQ

Structure (SMILES)	activity change, negative = inhibition [%]	Potency
C/C(=C\c1ccccc1)C1NC(=O)c2c(sc3c2CCCC3)N1 (configuration not stated)	-3.55	
c1nc(COc2nsnc2N2CCOCC2)cs1		31.6 µM (active)
CCCN(CC1COc2ccccc2O1)C(=S)Nc1ccc(C)cc1 (configuration not stated)	-7.28	
CCOC(=O)c1cc2n(c1C)-c1ccccc1C2=O	-17.5	
CC(=O)NC1=NN(C(C)=O)C(C)(CCS(=O)(=O)c2ccc(Cl)c(Cl)c2)S1 (configuration not stated)	-9.18	
Cn1c(=NC(=O)CSCC(=O)N2CCOCC2)sc2ccccc21	-16.8	
CC(O)c1nc2ccccc2n1Cc1ccc([N+](=O)[O-])cc1 (configuration not stated)	-6.78	
COc1ccc(OC(C)C(=O)NCCc2nc3ccccc3[nH]2)cc1 (configuration not stated)	-0.239	
CSc1nc(-c2ccco2)nn1C(=O)CCc1ccccc1	-14	
CCOc1cc(/C=N/O)cc(Br)c1OC	-21.3	
Cc1ccc(SCCC(=O)OCC(=O)Nc2ncc(Cl)cc2Cl)cc1	-8.54	
Cc1ccc(/C=C/C(=O)Nc2cc(S(=O)(=O)N3CCCCCC3)ccc2OCC(F)(F)F)o1	-24.4	
O=C(CC(=O)N/N=C\c1cccc(Cl)c1Cl)NCc1ccccc1	-9.68	
O=C(CSc1nc(-c2ccco2)cc(C(F)(F)F)n1)NCc1cccs1	-3.58	
COc1ccc(-c2csc(NC(=O)COC(=O)Cc3ccc(Cl)cc3Cl)n2)cc1	-9.05	
CC(=O)Oc1ccc(C(=O)Nc2nccs2)cc1	-13.6	
Cc1ccc(S(=O)(=O)N(CC(=O)Nc2cccc([N+](=O)[O-])c2)Cc2ccc(Cl)cc2)cc1	-3.74	
COc1ccc(/C=C/C(=O)c2ccc(NS(=O)(=O)c3ccc(C)cc3)cc2)cc1O	-19.9	
COc1cc(NC(=O)Nc2ccc(C)cc2)cc([N+](=O)[O-])c1	-10.2	

Structure (SMILES)	activity change, negative = inhibition [%]	Potency
COCCn1c(=S)[nH]c2cc(C(=O)NCCc3ccc(OC)c(OC)c3)ccc2c1=O	-4.68	
CN(C)CCSc1nc(N)c2c3c(sc2n1)COC(C)(C)C3	-15.6	
O=C(NCc1ccccn1)c1ccc2nc(-c3ccco3)c(-c3ccco3)nc2c1		14.1 µM (active)
O=C(CN1C2=NCCN2c2ccccc21)c1cccs1	-3.36	
COc1cccc(N(CC(=O)N2CCc3ccccc3C2)S(C)(=O)=O)c1	-5.24	
N/C(=N\OC(=O)CC1CCCCC1)c1ccccc1	-21.9	
O=C(O)C1CCN(c2ncnc3ccc(-c4ccccc4C(F)(F)F)cc23)CC1		1.26 µM (active)
O=C(COC(=O)c1c2c(nc3ccccc13)/C(=C\c1cccs1)CCC2)Nc1ccccc1Cl	-25.4	
CCOC(=O)N1CCN(C(=O)CSc2ccc(Cl)cc2)CC1	-15.4	
O=C(CSc1nc(-c2ccco2)cc(C(F)(F)F)n1)N1CCc2ccccc2C1		2.24 µM (active)
Cc1c(Br)c([N+](=O)[O-])nn1CC(=O)Nc1sc2c(c1C(=O)OC(C)C)CCC(C)C2 (configuration not stated)	-1.95	
Cc1ccc(OCC(=O)OC(C)CN(C)Cc2ccccc2)cc1 (configuration not stated)	-13.4	
Cc1scc(C(=O)NNC(=S)NCc2ccccc2)c1C	-7.44	
CCCCOc1ccc(C(=O)NCc2ccco2)cc1		15.8 µM (active)
COc1ccc(/C=N/NC(=O)c2ccccc2)cc1OS(=O)(=O)c1ccccc1	-15.2	
CCS(=O)(=O)n1nc(-c2ccccc2)nc1SCc1ccccc1		14.1 µM (active)
CC(=O)N1c2ccccc2N(Cc2ccc([N+](=O)[O-])cc2)C(=O)C1(C)C	-6.13	
COc1ccc(C(=O)NC2(C(F)(F)F)NC(=O)N(CCCc3ccccc3)C2=O)c(OC)c1OC (configuration not stated)	-2.88	
Cc1ccc2c(c1)C1CN(C)CCC1N2C(=O)c1ccccc1NS(=O)(=O)c1ccc(F)cc1C (configuration not stated)	-6.43	

Structure (SMILES)	activity change, negative = inhibition [%]	Potency
COc1ccc(-n2c(C)cc(C(=O)CN3C(=O)NC4(CCc5ccccc54)C3=O)c2C)cc1 (configuration not stated)	-8.92	
Cc1ccc(/C=N\n2c(-c3ccccc3)n[nH]c2=S)s1		11.2 µM (active)
COc1ccc(S(=O)(=O)NC(C)C)cc1C(=O)NC1CCCCC1	-17.6	
CCOC(=O)c1nnn(-c2nonc2OC)c1-c1ccccc1		8.91 µM (active)
C[C@@H](O)c1nc2ccccc2n1N	-7.02	
COc1ccc(/C=C(\C#N)C(=O)NCCCn2ccnc2)cc1	-18.4	
N#C/C(=C\c1ccccc1)c1n[nH]c(Cn2cncn2)n1		28.2 µM (active)
COc1ccc(NC(=S)NCC2CCN(c3ccc(OC)cc3)C2)cc1 (configuration not stated)	-3.49	
CCCCN(CC)C(=O)c1ccccc1Oc1ccccc1	-9.66	
O=C(O)c1ccc(/C=N/NC(=O)c2ccc(Br)cc2)cc1	-2.06	
Cc1nnc(SCC(=O)NCc2cccs2)[nH]c1=O	-0.933	
CC(C)=C1SC(N2CCN(c3cccc(C)c3)CC2)=NC1=O	-16.6	
O=C1/C(=C/c2ccc3c(c2)OCO3)CCC/C1=C\c1ccc2c(c1)OCO2	-8.26	
COc1ccc2c(CC(=O)OCC(=O)Nc3ccccc3[N+](=O)[O-])coc2c1	-21.4	
OCCNCCOc1ccc(Cl)c(Cl)c1	-9	
CCOC(=O)Cc1csc(NC(=O)CSc2ccc(Br)cc2)n1	-1.05	
Cc1ccc(/C(N)=N/OC(=O)COc2ccc(Cl)c(C)c2)cc1	-14.6	
Cc1nc2nc(SCC(=O)NCc3ccco3)nn2c(C)c1Cc1ccccc1		22.4 µM (active)
COc1ccc(-c2csc(NC(=O)COC(=O)c3ccc(Br)o3)n2)cc1	-1.93	
